Assay results reported in PubChem BioAssay (NCATS).
Where “and” joins values, the source holds several entries; their conditions need not be identical. Equal entries are not always repeated. Records with an inconclusive call do not appear. A call without a number means that no potency is given here. Calls of active or inactive are those of the source. Calls follow the shape of the dose curve; as a rule, active = well fitted cell-killing curve with a large enough effect; inconclusive = small, poorly fitted or top-dose-only effect, or effect the other way; inactive = no such curve, though single readings can be large or run the other way.

What was measured:
[1] = Viability qHTS for spleen associated tyrosine kinase inhibitor (SYKi) naive MV4-11 cells (AID 1963823); also: nearly all actives have a fitted effect of over 40% in size
Method in brief: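 Read-out: CellTiter-Glo luminescence. Exposure: 72 hr, 37 C, 5% CO2, 95% humidity. Cells: MV4-11 without SYK inhibitor history, 500/well, qHTS format.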

[2] = Viability qHTS for spleen associated tyrosine kinase inhibitor (SYKi) drug resistant MV4-11 cells (AID 1963824); also: nearly all actives have a fitted effect of over 35% in size
Method in brief: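 SYK-inhibitor-resistant MV4-11 AML cells were seeded at 500 per well onto compound and cultured 72 hours (37 °C, 5% CO2). CellTiter-Glo was then added, and after 10 min at room temperature, luminescence gave viability.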
Potency is read from the fitted curve at half-maximal effect.

SMILES	Potency [1]	Potency [2]	viability (% of control) [1]	viability, % of control [2]
Cc1cc(N(C)C)ccc1-c1nc2ccc(-c3nc4ccc(N5CCN(C)CC5)cc4[nH]3)cc2[nH]1	0.411 µM (active)	0.184 µM (active)		
CCCc1[nH]nc2c1C(c1cc(Cl)cc(Cl)c1O)C(C#N)=C(N)O2 (stereo not drawn)	16.4 µM (active)	16.4 µM (active)		
C/C=C1\[C@H](O[C@@H]2O[C@H](CO)[C@@H](O)[C@H](O)[C@H]2O)OC=C(C(=O)OC)[C@H]1CC(=O)O	inactive	inactive		
CC1(C)CC[C@]2(C(=O)O[C@@H]3O[C@H](CO)[C@@H](O)[C@H](O)[C@H]3O)CC[C@]3(C)C(=CCC4[C@@]5(C)CC[C@H](O[C@@H]6O[C@H](C(=O)O)[C@@H](O)[C@H](O)[C@H]6O)C(C)(C)C5CC[C@]43C)C2C1 (stereo partly drawn)			91.3% [at 9.25 µM] (inactive)	98% [at 9.25 µM] (inactive)
COC1=CC(=O)O[C@@H](CCc2ccccc2)[C@@H]1O	inactive	inactive		
O=C(/C=C\n1cnc(-c2cc(C(F)(F)F)cc(C(F)(F)F)c2)n1)N1CC(F)(F)C1	0.366 µM (active)	0.731 µM (active)		
O=C(OC[C@H]1O[C@@H](Oc2ccccc2COC(=O)C2(O)C=CCCC2O)[C@H](O)[C@@H](O)[C@@H]1O)c1ccccc1 (stereo partly drawn)	inactive	inactive		
CCC(C)/C=C(C)/C=C/C1=CC2=C(Cl)C(=O)C(C)(OC(C)=O)C(=O)C2(O)C(OC)O1 (stereo not drawn)	11.2 µM (active)	7.96 µM (active)		
O=[N+]([O-])c1cccc2[nH]c(CNc3nc(N4CCOCC4)nc4c3ncn4-c3ccsc3)nc12	0.0146 µM (active)	0.0206 µM (active)		
COC(=O)c1c(CC=C(C)C)c(OC2OC(CO)C(O)C(O)C2O)c2ccccc2c1OC1OC(CO)C(O)C(O)C1O (stereo not drawn)	inactive	inactive		
COC(=O)C1=COC(O[C@@H]2O[C@H](CO)[C@@H](O)[C@H](O)[C@H]2O)C2C(C)C(=O)CC12 (stereo partly drawn)	inactive	inactive		
COC(=O)[C@H](Cc1ccc([N+](=O)[O-])cc1)NC(=O)c1cccc2ccccc12	5.8 µM (active)	4.11 µM (active)		
O=C(OCC(O)CO[C@@H]1O[C@H](C(=O)O)[C@@H](O)[C@H](O)[C@H]1O)c1ccccc1 (stereo partly drawn)	inactive	inactive		
CC1(C)CCC2(C(=O)OC3OC(COC4OC(CO)C(O)C(O)C4O)C(O)C(O)C3O)CCC3(C)C(=CCC4C5(C)CCC(O)C(C)(C(=O)O)C5CCC43C)C2C1O (stereo not drawn)			83.4% [at 9.25 µM] (inactive)	102% [at 9.25 µM] (inactive)
CC(C)C1(O)C=C2C(=O)CC3C(C)(C(=O)O)CCCC3(C)C2CC1 (stereo not drawn)	inactive	inactive		
O=C(Nc1cccc(Nc2nccc(Nc3cccc(C(F)(F)F)c3)n2)c1)C1CC1	1.84 µM (active)	1.84 µM (active)		
Nc1n[nH]c(N)c1N=Nc1ccc(O)cc1	9.2 µM (active)	6.51 µM (active)		
C[C@@H]1O[C@@H](OC[C@H]2O[C@@H](OC(CCCCc3ccc(O)cc3)CCc3ccc(O)cc3)[C@H](O)[C@@H](O)[C@@H]2O)[C@H](O)[C@H](O)[C@H]1O (stereo partly drawn)	inactive	inactive		
C=C1C(=O)OC2/C=C(\COC(C)=O)CC/C=C(\C=O)CC(OC(=O)C(C)CC)C12 (stereo not drawn)	1.59 µM (active)	1.12 µM (active)		
C=C1CCC[C@]2(C)C[C@]3(O)OC(=O)C(C)=C3C[C@@H]12	inactive	inactive		
CC1(CO)CC2C(O)C(=O)C3(CO)CC3(C)C2C1 (stereo not drawn)	inactive	inactive		
C/C(=C/CO)CC[C@@H]1[C@@]2(C)CCC[C@](C)(C(=O)O)C2CC[C@@]1(C)O (stereo partly drawn)	inactive	inactive		
CN(C)S(=O)(=O)c1ccc2c(c1)/C(=C/c1cc3c([nH]1)CCCC3)C(=O)N2	0.82 µM (active)	1.64 µM (active)		
C=C[C@]1(C)C=C2CCC3C(C)(CCC[C@@]3(C)C(=O)O)C2CC1 (stereo partly drawn)	inactive	inactive		
COc1c(O[C@@H]2O[C@H](CO)[C@@H](O)[C@H](O)[C@H]2O)c(CCC(=O)O)cc2ccoc12	inactive	inactive		
COc1cc(Nc2cnc(C#N)c(O[C@H](C)CN(C)C)n2)ncc1-c1cnn(C)c1	0.934 µM (active)	1.32 µM (active)		
C[C@@H]1O[C@@H](O[C@H]2[C@H](O)[C@@H](O)[C@H](OC(=O)[C@]34CCC(C)(C)C[C@H]3C3=CCC5[C@@]6(C)CC[C@H](O[C@@H]7O[C@H](C(=O)O)[C@@H](O)[C@H](O)[C@H]7O)C(C)(C)C6CC[C@@]5(C)[C@]3(C)CC4)O[C@@H]2CO)[C@H](O)[C@H](O)[C@H]1O (stereo partly drawn)			72.1% [at 9.25 µM] (inactive)	75.6% [at 9.25 µM] (inactive)

SMILES	Potency [1]	Potency [2]	viability (% of control) [1]	viability, % of control [2]
CC1CCC2(C(=O)OC3OC(CO)C(O)C(O)C3O)CCC3(C)C(=CCC4C5(C)CCC(O)C(C)(CO)C5CCC43C)C2C1(C)O (stereo not drawn)	inactive	inactive		
C=C(C)C(=O)O[C@H]1[C@H]2C(=C)C(=O)O[C@@H]2/C=C(\CO)CC/C=C(/C=O)[C@@H]1O	10.1 µM (active)	9.04 µM (active)		
C[C@H]1[C@@H](O)[C@H](O)C2[C@]3(C)C([C@@H](O)[C@H]4OC(=O)[C@@H]1[C@@]24C)[C@](C)(O)C=C[C@H]3O[C@@H]1O[C@H](CO)[C@@H](O)[C@H](O)[C@H]1O (stereo partly drawn)	inactive	inactive		
O=C(O[C@H]1[C@@H]2C=CO[C@@H](O[C@@H]3O[C@H](CO)[C@@H](O)[C@H](O)[C@H]3O)[C@@H]2[C@@]2(CO)O[C@@H]12)c1ccccc1	inactive	inactive		
CC(C)=CCC[C@](C)(O[C@@H]1O[C@H](CO[C@@H]2OC[C@H](O)[C@H](O)[C@H]2O)[C@@H](O)[C@H](O)[C@H]1O)[C@H]1CC[C@]2(C)[C@@H]1[C@H](O)C[C@@H]1[C@@]3(C)CC[C@H](O[C@@H]4O[C@H](CO)[C@@H](O)[C@H](O)[C@H]4O[C@@H]4O[C@H](CO)[C@@H](O)[C@H](O)[C@H]4O)C(C)(C)[C@@H]3CC[C@]12C	inactive	inactive		
COc1cc(SC)ccc1C(=O)N1CCC(Cc2ccccc2)CC1	23.1 µM (active)	16.6 µM (active) and 20.6 µM (active)		
CCCCc1nc(Cl)c(CO)n1Cc1ccc(-c2ccccc2-c2nnn[nH]2)cc1	inactive	inactive		
Fc1ccc(C2CCNC[C@H]2COc2ccc3c(c2)OCO3)cc1 (stereo partly drawn)	16.4 µM (active)	9.2 µM (active)		
CC1=CC(=O)CC(C)(CO)C1(O)/C=C/C(C)O[C@@H]1O[C@H](CO)[C@@H](O)[C@H](O)[C@H]1O (stereo partly drawn)	inactive	inactive		
C=C(C)[C@H]1C[C@@H](O)C(=C)CC[C@@H](O)C(=C)[C@@H](O)C1	inactive	inactive		
COC(=O)c1cc(CN2CCN(C(=N)N)CC2)cc(C(=O)N2CCN(C(=O)c3ccc(C(=N)N)cc3)CC2)c1	inactive	inactive		
COc1ccc(CC(NC(C)=O)C(=O)O)cc1 (stereo not drawn)	inactive	inactive		
CS(=O)(=O)N(CC(=O)NCC1CC1)c1cc(C(F)(F)F)ccc1Cl	inactive	inactive		
C[C@@H]1CC[C@]2(C(=O)O[C@@H]3O[C@H](CO[C@@H]4O[C@H](CO)[C@@H](O)[C@H](O)[C@H]4O)[C@@H](O)[C@H](O)[C@H]3O)CC[C@]3(C)C(=CCC4[C@@]5(C)CC[C@H](O)[C@](C)(C(=O)O)C5CC[C@]43C)[C@@H]2[C@]1(C)O (stereo partly drawn)			70.3% [at 9.25 µM] (inactive)	98.7% [at 9.25 µM] (inactive)
C/C=C/C=C/C=C/C(=O)O[C@@H]1[C@@H](OC)C2=C(C(=O)N(C(CCC(=O)O)C(=O)O)C2)[C@@]2(C)CCCC(C)(C)[C@H]12 (stereo partly drawn)	inactive	inactive		
Cn1c(=O)c2nc(/C=C/c3cccc(Cl)c3)n(C)c2n(C)c1=O	inactive	inactive		
C=CCc1ccc(O[C@@H]2O[C@H](CO[C@@H]3O[C@@H](C)[C@H](O)[C@@H](O)[C@H]3O)[C@@H](O)[C@H](O)[C@H]2O)cc1	inactive	inactive		
O=C(OC1CN2CCC1CC2)N1CCc2ccccc2C1c1ccccc1 (stereo not drawn)	18.4 µM (active)	18.4 µM (active)		
C=CC(=O)N1CCN(C(=O)CNc2cc(-c3ccccc3Cl)c(Cl)cc2OC)CC1	10.3 µM (active)	11.6 µM (active)		
C[C@@H]1O[C@@H](O[C@H]2[C@H](O[C@H]3[C@H](O[C@H]4CC[C@@]5(C)C(CC[C@]6(C)C5CC=C5[C@@H]7CC(C)(C)C[C@@H](O)[C@]7(C)CC[C@]56C)[C@@]4(C)CO)O[C@H](C(=O)O)[C@@H](O)[C@@H]3O)O[C@H](C(=O)O)[C@H](O)[C@@H]2O)[C@H](O)[C@H](O)[C@H]1O (stereo partly drawn)			83.8% [at 9.25 µM] (inactive)	86.7% [at 9.25 µM] (inactive)
COc1cc(OC)cc(N(CCNC(C)C)c2ccc3ncc(-c4cnn(C)c4)nc3c2)c1	5.25 µM (active)	4.11 µM (active)		
COc1ccc(OC(=O)N(CC(=O)O)Cc2ccc(OCCc3nc(-c4ccccc4)oc3C)cc2)cc1	inactive	inactive		
O=C1NC(Cc2ccccc2)C(=O)N2CCCC12 (stereo not drawn)	inactive	inactive		
CCC/C=C/c1cc2c(C=O)c(O)c(CC=C(C)C)cc2o1	14.6 µM (active)	16.4 µM (active)		
COc1ccc(/C=C/C(=O)O[C@@H]2[C@@H](O)[C@@H](O)[C@H](O[C@@H]3C=C(CO)[C@H]4[C@H](O[C@@H]5O[C@H](CO)[C@@H](O)[C@H](O)[C@H]5O)OC=C[C@H]43)O[C@H]2C)cc1O	inactive	inactive		
O=C(/C=C/c1ccccc1)O[C@@H]1[C@@H](CO)O[C@@](CO)(O[C@H]2O[C@H](CO)[C@@H](O)[C@H](O)[C@H]2O)[C@H]1O	inactive	inactive		
CC1(C)CC2C(O)C3=C(CC(C)(O)C2C1)C(=O)OC3O (stereo not drawn)	inactive	inactive		
